Experimental findings from PMC7819943, “Rice protein-binding microarrays: a tool to detect cis-acting elements near promoter regions in rice” are described below.

The full ranking holds about 35,000 sequences; the median of “fluorescence intensity (a.u.)” is about 10,000, and the highest 2% start at about 52,000. The list comes from a sample in which the highest values are over-represented; it also holds similar and randomly drawn sequences.

The target in this assay is T1, OsWOX13 (Oryza sativa, UniProt Q5QMM3 1-267).
T1 sequence: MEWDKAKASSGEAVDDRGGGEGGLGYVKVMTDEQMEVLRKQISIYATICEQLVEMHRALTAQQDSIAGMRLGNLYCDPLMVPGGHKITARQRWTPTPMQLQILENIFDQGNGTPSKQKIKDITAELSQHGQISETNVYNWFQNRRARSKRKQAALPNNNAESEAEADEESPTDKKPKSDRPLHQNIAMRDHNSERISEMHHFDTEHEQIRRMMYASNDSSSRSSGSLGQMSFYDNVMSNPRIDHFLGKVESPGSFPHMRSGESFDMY
Description: protein-binding microarray (RPBM); PBS, 2% BSA, 51.3 ng/ul salmon testes DNA, 50 uM zinc acetate, 200 nM TF, 25 C, 1 h; high values mean tight binding. The following applies: protein: recombinant; tags: N-terminal polyhistidine and DsRed monomer fusion (pET32a); label: CyDye5-dUTP incorporated in the synthesized complementary strand; 3' TTTTT single-stranded linker to array surface; dsDNA, one strand shown. The method, boiled down: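 Binding signal here means per-feature fluorescence intensity in arbitrary units. The values were read on an Axon 4000B scanner after a custom Agilent array, double-stranded by primer extension with Cy5-dUTP, was incubated with 200 nM protein at 25 °C for 1 h in PBS with 2% BSA, salmon testes DNA and 50 µM zinc acetate, then washed. The proteins were transcription factors with an N-terminal polyhistidine tag and DsRed, expressed in E. coli BL21-CodonPlus and purified on Ni–NTA.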
Consider “GCTCTAAGGGTGGGTTTTGATGGGAGGTTTTGGATGGATACGGAGTCACCTAGTGCAG”, for which the binding signal is 6370 fluorescence intensity (a.u.).
With “GATGAACATTGATTTGCTCGGATCTTGGATGCTGTTTGTGCGGAGTCACCTAGTGCAG”, the binding signal was 20800 fluorescence intensity (a.u.).
Consider “TCAATTAATATATAATTGGCATTGGGTTTGATCATCTCTGCGGAGTCACCTAGTGCAG”, for which the binding signal was 50700 fluorescence intensity (a.u.).
With “AAATAATGTACAAAAGGTGATAGATGAAACAATAAAGTAGCGGAGTCACCTAGTGCAG”, the binding signal is 4460 fluorescence intensity (a.u.).
For the sequence “TTTCGTGATAATTTTGTGTGCAATCACAACAATTTGAAATCGGAGTCACCTAGTGCAG”, the binding signal was 6180 fluorescence intensity (a.u.).
For the sequence “AAGAAAACCTAATTGTTACTACCATTTACCAAACCTACCACGGAGTCACCTAGTGCAG”, the binding signal is 3910 fluorescence intensity (a.u.).
With “TCCCTGAATTTTAGGAGTGATTGGACCTAAAGTTGAGGAGCGGAGTCACCTAGTGCAG” the figure was 17200 fluorescence intensity (a.u.).
Consider “TTTACTCATGATTACGCTAATTATTCCACTCAATTCTCACCGGAGTCACCTAGTGCAG”, for which the binding signal was 26100 fluorescence intensity (a.u.).
For “AGTATAATGACTGTTAGATCTCCATAAAACTGGCCACAAACGGAGTCACCTAGTGCAG”, the binding signal was 3510 fluorescence intensity (a.u.).
In the case of “ATGCGATTGACTAATTAATTGACTGGGCTTTGGCATTGGGCGGAGTCACCTAGTGCAG”, the binding signal was 65500 fluorescence intensity (a.u.).
To “TGTGATGAATTGAGCGAACCAGCAGGGCTTCGCCGCTCCCCGGAGTCACCTAGTGCAG” belongs 5470 fluorescence intensity (a.u.).
Turning to “GTTAAACTAATTTGAATTTGTTAGTACAGTTTGCATTTCACGGAGTCACCTAGTGCAG”, the binding signal was 25500 fluorescence intensity (a.u.).
For “CATGATTGAAACATTACTTGATGGCTTCTGGTCCTACCCACGGAGTCACCTAGTGCAG”, the binding signal was 53900 fluorescence intensity (a.u.).
Take “TGTGGCTAAATTTATCAATTGAATGGGCTAGAGGCACGCTCGGAGTCACCTAGTGCAG”: the binding signal was 17400 fluorescence intensity (a.u.).
With “CGGGCTTCTTGATTTGCGGATTGTTGTTGTGGATCGCCAGCGGAGTCACCTAGTGCAG” the figure was 5040 fluorescence intensity (a.u.).
To “GAGATATAATTGATTAGAGTTACTTTCAATCTTTTCCGTGCGGAGTCACCTAGTGCAG” belongs 62000 fluorescence intensity (a.u.).
Turning to “TTTTACATGATTGGATGACAAAGCCTATTTCGTTTTGTTGCGGAGTCACCTAGTGCAG”, the binding signal was 53100 fluorescence intensity (a.u.).
As for “GATGTGATTGGATTAATTTTCAAAAGTACTTTTATATGATCGGAGTCACCTAGTGCAG”, the binding signal was 56300 fluorescence intensity (a.u.).
For “ATTTGATCTGATTTGATTAATTTTGCATGCACGCGAATGGCGGAGTCACCTAGTGCAG”, the binding signal was 61700 fluorescence intensity (a.u.).
As for “TTTCAAGAGATTAATTAATTTTCTCAACTTTGCAAGGGCACGGAGTCACCTAGTGCAG”, the binding signal was 16000 fluorescence intensity (a.u.).
With “ACACCAATTGAACATTTGGATGTAAACATTAGGGATGCTGCGGAGTCACCTAGTGCAG”, the binding signal is 3400 fluorescence intensity (a.u.).
As for “ATCTAAATTGTTTTAGATTTGTGCACAAGAACAAAAGAGACGGAGTCACCTAGTGCAG”, the binding signal was 16800 fluorescence intensity (a.u.).
Consider “CCAAATTAAGTGGAAATTAATTTGCAAGCTGAGAACGATGCGGAGTCACCTAGTGCAG”, for which the binding signal was 55000 fluorescence intensity (a.u.).
For the sequence “CTGATTAATTGCCAGTAATTTGATTTCAACCTTACGTGTACGGAGTCACCTAGTGCAG”, the binding signal was 53000 fluorescence intensity (a.u.).
Consider “ATTAATTGAGTTTTATTTTATTGTAAATTTGATTTAATAGCGGAGTCACCTAGTGCAG”, for which the binding signal is 37200 fluorescence intensity (a.u.).
Regarding “ACAAAACCATTTGTGATTTTCTTTGAGTGCCCAGTTTTGTCGGAGTCACCTAGTGCAG”, the binding signal was 3210 fluorescence intensity (a.u.).
On to “AATTAATTTCTAAATACAATCATTATTCACCTCGTAATATCGGAGTCACCTAGTGCAG”, for which the binding signal is 7210 fluorescence intensity (a.u.).
As for “TGTTGTGATTGGTTGAGAAATGTGGGTATGTGAGAAAATACGGAGTCACCTAGTGCAG”, the binding signal is 15200 fluorescence intensity (a.u.).
Consider “TTATTTATCAGTCTGATTTTATATAATGTAATATTATGCACGGAGTCACCTAGTGCAG”, for which the binding signal was 3150 fluorescence intensity (a.u.).
Consider “GTGGTTGTATTAAATATATTGATAGTTAGGTATATGAATACGGAGTCACCTAGTGCAG”, for which the binding signal was 4110 fluorescence intensity (a.u.).
In the case of “ATGATTAGAGAGAATGGGTTTAGTTATTTGTTGATCCACACGGAGTCACCTAGTGCAG”, the binding signal was 29400 fluorescence intensity (a.u.).
On to “TTGTTTGATTTGTTAGGGGTGGTAAGAGCAGCCTTGTATTCGGAGTCACCTAGTGCAG”, for which the binding signal was 21000 fluorescence intensity (a.u.).
Consider “AGCTAATTTATGCATGCATGGATTCCGATGGAGGAGCTGTCGGAGTCACCTAGTGCAG”, for which the binding signal is 19400 fluorescence intensity (a.u.).
With “ATCCAATCATTTCAAAACGTATTCCTCAGCACATTAAACGCGGAGTCACCTAGTGCAG” the figure was 19400 fluorescence intensity (a.u.); with “GCTAATCATAGACTAATTAGACTCAAAAGATTAGTCTCGCCGGAGTCACCTAGTGCAG”, 52800 fluorescence intensity (a.u.).
For the sequence “CTCTAGTTGATGATGGAAATCATTGACAAGAACTATAGCACGGAGTCACCTAGTGCAG”, the binding signal was 22100 fluorescence intensity (a.u.).
To “ACTCCACACACTGATCAACACTAATCAGCATGTACATTTGCGGAGTCACCTAGTGCAG” belongs 4090 fluorescence intensity (a.u.).
On to “ACTAATTTCATAACTCTCCTGGAAACCGTGAGATGAATCTCGGAGTCACCTAGTGCAG”, for which the binding signal was 6360 fluorescence intensity (a.u.).
With “AAATAACAAATTTGACTGTGAATATACGTATACTAGTTAGCGGAGTCACCTAGTGCAG” the figure was 19300 fluorescence intensity (a.u.); with “TATAATTGACATGCAATTATAATAACGTGGGTTAAATATACGGAGTCACCTAGTGCAG”, 33800 fluorescence intensity (a.u.).
For “CTCGTTAGATTTTGATCAATGATTAGTCCAAATTATACATCGGAGTCACCTAGTGCAG”, the binding signal was 15200 fluorescence intensity (a.u.).
With “GATGATGATGGATGCGATTGACTGATGAGACGTCTGCTAACGGAGTCACCTAGTGCAG”, the binding signal was 50300 fluorescence intensity (a.u.).
